Assay outcomes deposited in PubChem BioAssay by National Center for Advancing Translational Sciences (NCATS).
In the library only some 2.2% were active in any assay of this set; here they are far more common.
Mito fusion yeast – inhibitors of mitochondrial division or activators of mitochondrial fusion. S. cerevisiae fusion-defective mutant growth rescue, CellTiterGlo 48 h. Potency, µM (doses to about 46.1 µM), for the others: top-dose growth rescue (activation), usual class: activators. 320,000 tested, 0.23% active. AID 485298; further: % of control where 0% means no effect; nearly all actives have a fitted effect of over 45% in size
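Yeast fusion mutant, YPEG (non-fermentable carbon), compound, 48 h at 37C non-permissive; CellTiterGlo added, 10 min RT, luminescence read. Rescued growth = division inhibition.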
Abeta rescue – compounds reversing amyloid beta toxicity in yeast | yeast expressing A-beta42, growth rescue, OD600, 48 h; response scale: 0% DMSO, 100% iron-clioquinol control | Potency, µM (top dose mostly 46.1 µM), hits mostly activators | 410,000 tested, 0.063% active; further: nearly all actives have a fitted effect of over 55% in size
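Yeast growth medium received pinned compounds, then yeast cells expressing toxic A-beta were added; plates incubated at 30 C for 48 hr. Growth read as absorbance at 600 nm, normalized to DMSO and equimolar FeCl3 plus clioquinol controls.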
aSyn rescue – alpha-synuclein toxicity inhibition in yeast; Yeast expressing alpha-synuclein, growth rescue, BacTiter-Glo, 24 h; Potency, µM (titrated, usually from 46.1 µM), inactives show at the top dose growth rescue (activation), usual class: activators; 370,000 tested, 0.14% active; further: % of control where 0% means no effect; nearly all actives have a fitted effect of over 65% in size
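Readout is rescue of growth in alpha-synuclein-expressing yeast, so inhibitors of toxicity appear as activators. Growth after 24 hr at 30 deg C in galactose medium is quantified by luminescence.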
FUS suppressor – rescues growth of FUS-expressing yeast | S. cerevisiae FUS-expressing, growth rescue, OD600, 24 h | Potency, µM (highest dose often 76.6 µM), hits mostly activators | 390,000 tested, 0.24% active | AID 1347120;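 further: plate controls were DMSO vehicle for no effect and reference control for full effect; nearly all actives have a fitted effect of over 55% in size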
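Toxicity suppression screen in FUS-yeast. Cells induced with 2% galactose, starting OD 0.005, treated 24hr at 30C with compounds at multiple final concentrations; growth by OD600.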
TDP-43 yeast inh – TDP-43 toxicity inhibition in yeast. TDP-43 expressing yeast growth rescue, BacTiter-Glo, 24 h. Potency, µM (highest dose often 46.1 µM), without a hit: top-dose growth rescue (activation), usual class: activators. 410,000 tested, 1.8% active; further: % of control where 0% means no effect; nearly all actives have a fitted effect of over 50% in size
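In this qHTS, compounds that restore growth of yeast expressing TDP-43 appear as activators. Cells (OD600=0.02, galactose medium, raffinose-pregrown) are incubated with compound 24 hr at 30 deg C and growth is quantified by BacTiter-Glo.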
An asterisk follows results filed as active; i = inactive; ? = inconclusive; · = not tested or not shown; ! = not confirmed by another sample; [ ] = remark or other dose. The call rests on the fitted dose curve; in most records, active means well fitted curve in the direction sought with a large enough effect; inconclusive means small, poorly fitted or top-dose-only effect, or another doubt; inactive means no such curve, though single readings can be large; an effect the other way counts as inactive or inconclusive. Potency means the concentration at half of the fitted maximal effect.

SMILES	Mito fusion yeast	Abeta rescue	aSyn rescue	FUS suppressor	TDP-43 yeast inh
COc1ccc(-c2cc(C(F)(F)F)c3c(=O)n(-c4ccccc4)[nH]c3n2)cc1	13.5%	i	·	i	8.91µM*
CCSc1ncc(Cl)c(C(=O)N(Cc2ccccc2)Cc2ccco2)n1	·	i	·	i	18.1%
O=C(CSCc1ccccc1)Nc1cccc(F)c1	5.3%	i	3.3%	i	6.31µM*
CCOc1ccccc1N1CCN(C(=O)c2ccc(-c3ccc(OC(C)=O)cc3)cc2)CC1	?	i	1.0%	?	20µM*
COc1ccc(NC(=O)COC(=O)/C=C/c2cccs2)c(OC)c1	-2.8%	i	-0.3%	i	13.8%
CCc1ccc(NC(=O)C2=C(C)C(=O)OC23CCCCC3)cc1	·	i	·	i	?
CCSc1ccccc1C(=O)N1CCN(c2nc3ccccc3s2)CC1	·	i	·	i	17.8µM*
CC1CC1c1ccc(/C=C(\C#N)C(=O)Nc2ccccc2Cl)o1 (stereo not drawn)	20.2%	i	17.1%	·	11.2µM*
CCC[C@H]1[C@@H](NC(=O)C2CCC2)CC[C@@]23CCCN2C(=O)CCC[C@@H]13	·	·	·	i	·
CN1C(=O)C(c2cn(C)c3ccccc23)(c2cn(C)c3ccccc23)c2ccccc21	·	·	·	i	·
Cc1ccc(C2CC(c3cccs3)=NN2C(=O)c2ccc(Br)o2)cc1 (stereo not drawn)	2.82µM*	i	-0.6%	i	-28.7%
O=C(COc1c(Br)cc(Br)c2cccnc12)N1CCc2ccccc2C1	?	i	12.6µM*	i	?
CCCNC(=O)C1CCC(Cn2c(=O)c3sccc3n(CC(=O)N3CCCC3)c2=O)CC1 (stereo not drawn)	·	i	·	i	15.6%
CCCCCN1CCCCC(NC(=O)c2cc(OC)c(OC)c(OC)c2)C1=O (stereo not drawn)	·	·	·	i	·
O=C(Nc1nc(-c2ccccc2)cs1)C1COc2ccccc2O1 (stereo not drawn)	2.7%	i	-12.2%	i	11.2µM*
CC(Oc1ccc(Br)cc1)c1nc2c3ccccc3nc(=S)n2[nH]1 (stereo not drawn)	-2.4%	?	16.9%	35.5µM*	-8.8%
CCOc1ccccc1NS(=O)(=O)c1ccc(Br)s1	0.4%	i	14.1µM*	i	-17.9%
COc1cccc(-c2noc(-c3cccnc3)n2)c1	-0.2%	i	-7.4%	i	18.9%
Cc1cccc2sc(N(Cc3cccnc3)C(=O)c3ccco3)nc12	·	i	·	i	17.8µM*
CC(=O)Nc1ccc(C=CC=Cc2cccc([N+](=O)[O-])c2)cc1	·	i	-51.5%	·	14.1µM*
CC(=O)Nc1ccc(SCc2ncc(-c3ccccc3)o2)cc1	?	i	-17.8%	i	-0.9%
COc1ccc(-c2csc(N3CCN(C(=O)c4ccco4)CC3)n2)cc1	-2.1%	i	-14.8%	i	20µM*
COc1ccc(-c2csc(C)n2)cc1Br	-1.9%	i	0.8%	i	11.2µM*
Cc1c(CCC(=O)O)c(=O)oc2c(C)c3occ(-c4ccc(Cl)cc4)c3cc12	20.4%	i	7.6%	i	10.0%
Cc1nc(C(=O)Nc2cccc(Cl)c2)nn1-c1cc(OC(C)C)c(Cl)cc1Cl	18.1%	i	-11.1%	31.6µM*	5.2%
SMILES	Mito fusion yeast	Abeta rescue	aSyn rescue	FUS suppressor	TDP-43 yeast inh
CCOc1ccccc1NC(=S)NC(=O)c1ccco1	-11.0%	?	-5.1%	i	14.1µM*
Cc1ccc(-c2noc(CNC(=O)c3ccccc3)n2)cc1	·	i	·	i	-1.4%
COc1ccc2c(c1)C(C)CC(C)(C)N2C(=O)NC1CCCCC1 (stereo not drawn)	-3.7%	i	1.5%	i	-22.7%
Cn1ncc(Cl)c1C(=O)Nc1cccc(Cl)c1	0.7%	i	6.7%	i	7.08µM*
O=C1Cc2ccccc2C(=O)N1	·	i	-8.0%	i	22.4µM*
Cc1ccc(Nc2c(N)c(=O)oc3ccccc23)cc1	-6.1%	i	1.1%	i	14.1µM*
CC(=O)N(C)c1ccc(C=C2C=Cc3ccccc32)cc1	·	i	4.9%	·	14.1µM*
Cc1cc(C)n(-c2nc(-c3ccccc3)cs2)n1	-8.1%	i	-17.8%	i	-0.9%
CC(=O)Nc1ccc(C(=O)OCC(=O)c2ccc(S(=O)(=O)N3CCCCC3)cc2)cc1	1.7%	i	-4.4%	7.94µM*	0.0%
Cc1ccc(Cc2c(-c3cccc(Cl)c3)nc3ccc(Br)cn23)cc1	·	i	-20.3%	?	?
CCCCNc1c(-c2ccc(SC(C)CC)cc2)nc2cnccn12 (stereo not drawn)	·	i	-71.2%	10µM*	-93.4%
CN1/C(=C\C(=O)CSc2cccc[n+]2[O-])C(C)(C)c2ccccc21	3.9%	i	13.4%	i	?
O=C(Nc1nc(-c2ccc3c(c2)OCO3)cs1)C1COc2ccccc2O1 (stereo not drawn)	21.0%	i	-0.5%	i	11.2µM*
COc1cc(NC(=O)N2CCC(CN3CCOCC3)CC2)cc(OC)c1OC	·	i	·	i	-8.3%
COc1ccc(-c2nc3cnccn3c2Nc2ccc3c(c2)OCO3)cc1	2.6%	i	6.1%	28.2µM*	23.8%
O=C(Nc1ccc2c(c1)C(=O)N(c1ccccc1)C2=O)C1CCCO1 (stereo not drawn)	-5.4%	i	-8.4%	i	12.6µM*
Cc1ccc(C(=O)NCC(c2cccs2)S(=O)(=O)c2cccs2)cc1 (stereo not drawn)	·	i	·	?	?
Cc1ccc(-c2cc(C(=O)OC3CCOC3=O)c3ccccc3n2)c(C)c1 (stereo not drawn)	1.6%	i	-10.1%	i	17.8µM*
O=[N+]([O-])c1nn(-c2ccc3c(c2)OCCO3)n(O)c1=NCc1ccc(F)cc1	?	i	-21.8%	·	-11.7%
Cc1cc(Cl)ccc1OCC(=O)N1CCCN(C(=O)COc2ccc(Cl)cc2C)CC1	18.9%	i	?	·	25.1µM*
NCCN(Cc1ccc(Cl)c(Cl)c1)c1ccc(Br)cn1	·	·	-24.6%	·	·
Cc1ccc(NC(=O)C(Cc2ccccc2)n2cccc2)cc1 (stereo not drawn)	10.2%	i	2.1%	i	14.1%
Cc1ccc(Nc2cc(C)c(O)c(C)c2)cc1	-1.4%	i	3.6%	i	12.6µM*
